Source: PubChem BioAssay (National Center for Advancing Translational Sciences (NCATS))
Hits are enriched below; roughly 0.41% of the tested compounds scored in any of these assays.
TRPML1 ag = activates the human TRPML1 channel | Q9GZU1 | TRPML1-expressing cells, Ca2+ dye fluorescence, FDSS | activation, % (concentration not given with the values) | 410,000 tested, 0.12% active; in the data active = activation above about 50%; also: 0% is about no effect
Target sequence (Q9GZU1 whole entry, looked up): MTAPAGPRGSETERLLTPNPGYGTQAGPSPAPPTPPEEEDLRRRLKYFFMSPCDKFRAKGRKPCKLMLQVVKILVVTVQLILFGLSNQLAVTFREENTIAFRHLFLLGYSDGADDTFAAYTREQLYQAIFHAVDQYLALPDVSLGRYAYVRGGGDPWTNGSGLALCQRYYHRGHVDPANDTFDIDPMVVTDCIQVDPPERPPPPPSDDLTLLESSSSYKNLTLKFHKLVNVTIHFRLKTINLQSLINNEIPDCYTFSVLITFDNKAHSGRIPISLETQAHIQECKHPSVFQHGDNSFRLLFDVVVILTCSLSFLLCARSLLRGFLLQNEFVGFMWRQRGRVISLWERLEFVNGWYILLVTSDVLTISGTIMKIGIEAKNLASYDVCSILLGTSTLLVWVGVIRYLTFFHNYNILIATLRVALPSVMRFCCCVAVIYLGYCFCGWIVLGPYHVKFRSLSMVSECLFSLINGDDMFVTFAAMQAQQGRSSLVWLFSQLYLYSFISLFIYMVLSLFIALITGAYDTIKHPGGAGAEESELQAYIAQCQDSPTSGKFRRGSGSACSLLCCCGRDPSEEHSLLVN
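Cells: TRPML1-DL, 1X Tet inducer, ~16 h at 37 degrees C/5% CO2. Dye: ABD Ca8 no-wash + quencher, 45-90 min RT. Read: 10 s baseline, compound add, 110 s agonist phase; 54-4 EC80 (4uM final), 110 s antagonist phase.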
TRPML1 inh = inhibitors of human TRPML1 channel | TRPML1-inducible cells, Ca2+ dye fluorescence, FDSS; hits give low values; inhibition of EC80 agonist-evoked calcium signal | activity change, negative = inhibition, % (test concentration not listed) | 390,000 tested, 0.02% active | AID 624415; in the data active = activity change below about -50%;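 also: stimulus is agonist 54-4 at its EC80 concentration; % is scaled to controls: 0 for no effect and ±100 for the full control effect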
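Tet-induced TRPML1-DL cells loaded with Ca8 no-wash calcium dye were read kinetically on FDSS. Compound addition was followed by EC80 agonist 54-4 (4 uM final); inhibition was read over 110 s.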
TRPV1 potentiator = potentiators of human vanilloid receptor 1 (TRPV1); TRPV1-expressing cells, Fluo-8 calcium influx, capsaicin EC20 potentiation; potentiation, % at 8.33 µM; 320,000 tested, 0.02% active; AID 540277; in the data active = potentiation above about 80%; also: 0% is about no effect
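TRPV1-expressing cells were cultured overnight at 35.5C and loaded with Fluo-8 calcium dye for 40 to 90 min at room temperature. After a 10 s baseline, compound was added and calcium influx was read kinetically for 3 min (ex 480/em 520 nm).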
LDHA inh = LDHA (human) enzyme inhibition. P00338. purified LDHA, NADH/diaphorase-resazurin fluorescence; hits give low values. activity change, % (values are at about 110 or 230 µM). 480,000 tested, 0.15% active. AID 1347041; in the data active = activity change below about -30%;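 also: plate controls were DMSO wells for no effect and wells without enzyme for full effect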
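Remaining NADH was detected by diaphorase (0.133 mg/mL) converting 37 µM resazurin to fluorescent resorufin, read at 0 and 20 minutes. The preceding 5-minute room-temperature reaction used 2 nM LDHA, 0.2 mM sodium pyruvate and 0.06 mM NADH at pH 7.4.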
TRPV1 ag = activates the human vanilloid receptor TRPV1 | TRPV1-expressing cells, Fluo-8 calcium influx, agonist mode | 320,000 tested, 0.19% active | activation, % at 8.33 µM; in the data active = activation above about 80%; also: 0% is about no effect
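Fluo-8 calcium influx in TRPV1-expressing cells, kinetic read (ex 480/em 520 nm). Compound added and read 3 min for agonist activity, followed by capsaicin at EC20 final and 2 min further read for enhancement.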
Starred values were filed as active, the others as inactive; u = inconclusive; x = no result given.

SMILES	TRPML1 ag	TRPML1 inh	TRPV1 potentiator	LDHA inh	TRPV1 ag
COc1ccc(-c2ccc3[nH]c4c(c3c2)CCN2C(=O)[C@@H]([C@H](C)O)[C@@H](N(C)C(=O)Nc3cc(Cl)cc(Cl)c3)C[C@@H]42)cc1	0.1	26.4	x	-3.2	x
CCCOc1cccc(OCCSc2nc(C)cc(=O)[nH]2)c1	2.4	44.3	-3.2	-4.0	81.6*
CCn1c(C)[n+](CCCS(=O)(=O)[O-])c2cc(Cl)c(Cl)cc21	0.2	-2.6	-2.9	-46.1*	0.0
CCOC(=O)C1CCN(c2ncnc3c2c(-c2ccccc2)cn3-c2ccccc2)CC1	74.9*	-17.5	2.3	-4.0	5.7
Cc1ccc(C2C(C#N)=C(N)SC(N)=C2C#N)c(C)c1	64.4*	0.7	25.1	15.4	-1.3
CC(=O)NCCNC(=O)Cc1nc(-c2ccccc2)oc1C	x	x	x	-2.3	x
Cc1ccc(-c2ccccc2)c(Oc2ccc(C#N)c(C#N)c2)c1	x	x	x	13.5	x
CC(C)(C)c1ccc(C(=O)Nc2cccc(-n3cnnn3)c2)cc1	0.1	8.1	-1.1	1.6	80.2*
O=C(c1cc(-c2ccc(Br)cc2)on1)N1CCOCC1	0.3	-4.8	-17.2	-3.0	99.2*
CCN1CCc2c(sc(NC(=O)Nc3cccc(C(C)=O)c3)c2C(N)=O)C1	x	x	x	23.0	x
COc1cccc(CN2CCC(C(=O)N3CCN(Cc4ccc5c(c4)OCO5)CC3)CC2)c1	0.6	23.8	-5.4	-33.1*	5.5
O=c1[nH]n(-c2ccccc2)c(=O)c2ccccc12	-0.6	-4.5	-2.1	-15.2	-2.0
CCNc1ccc2noc3c2c1C(=O)c1ccccc1-3	62.8*	4.2	-1.8	15.9	u
CCN(CC(=O)Nc1cc(Cl)ccc1OC)CC(=O)NC1CCS(=O)(=O)C1 (stereo not drawn)	1.6	-6.1	0.0	-36.2*	-0.1
S=c1[nH]nc(-c2cc(-c3ccccc3)n[nH]2)n1/N=C/c1ccc(Cl)c(Cl)c1	2.3	48.0	x	-42.2*	x
COc1ccc(CCNC(=O)COc2ccc(S(=O)(=O)NC(C)C)cc2Cl)cc1OC	0.2	-60.6*	-12.7	16.5	-0.5
CN(C)c1ccc(C(=O)OC(C(=O)c2ccccc2)c2ccccc2)cc1 (stereo not drawn)	x	x	x	-4.0	x
CC1(C)CC(=O)C2=C(C1)NC(Nc1nc3ccccc3o1)=NC2c1cccc(Cl)c1 (stereo not drawn)	x	x	x	-30.3*	x
COc1ccccc1/C=N/NC(=O)c1ccc2c(c1)OCO2	0.2	10.6	-15.8	0.9	5.8
CCN(CC(=O)N(C)C)C(=O)Cn1c(C)c(Br)c2ccccc21	x	x	x	-18.2	x
O=C(C1=C(O)C(=O)N(c2nccs2)C1c1ccccc1)c1cc2ccccc2o1 (stereo not drawn)	91.6*	-1.6	4.4	-5.3	u
CCOC(=O)c1cnc2c(Cl)cccc2c1Nc1ccccc1OCC	x	x	x	-4.6	x
CC(C)CC(c1nnnn1C(C)C)N1CCN(c2cccc(Cl)c2)CC1 (stereo not drawn)	84.0*	-18.4	13.1	-3.2	0.6
CCCCOc1ccc(C(=O)Nc2cccc(-n3cnnn3)c2)cc1OC	-0.8	-1.5	-23.1	0.9	88.5*
Cc1ccc(-c2cc(C(F)F)n3nc(C)c(Br)c3n2)cc1	x	x	x	-34.0*	x
SMILES	TRPML1 ag	TRPML1 inh	TRPV1 potentiator	LDHA inh	TRPV1 ag
O=C(CSc1ncccn1)N1CCN(C(c2ccccc2)c2ccccc2)CC1	-0.7	-5.0	-15.2	-55.5*	u
CC(C)(CC(=O)O)CC(=O)Nc1cccc(C(F)(F)F)c1	x	x	x	7.2	x
CCNC(=O)CN1CCN(C(C(=O)O)c2c[nH]c3ccc(Cl)cc23)CC1 (stereo not drawn)	x	x	x	-8.7	x
Cc1oc2cc(OC(=O)c3ccco3)ccc2c(=O)c1-c1ccc(Br)cc1	x	x	x	-34.1*	x
Cc1nn(-c2ccc(=O)[nH]n2)c2c1C(c1ccc(-c3ccc(F)cc3)o1)CC(=O)N2 (stereo not drawn)	x	x	x	2.7	x
Cc1cc(OC(=O)c2ccco2)c(Sc2ccccc2[N+](=O)[O-])c(=O)o1	-0.7	-10.3	-5.4	-105.6*	1.5
COc1ccc(OC)c(NC(=O)C(Sc2ccccc2)c2ccccc2)c1 (stereo not drawn)	2.7	-51.5*	-6.0	5.4	-1.2
